Measured values from PubChem BioAssay (EPA / NIEHS).
Where “and” joins values, the source holds several entries; their conditions need not be identical. Identical values can stand only once. Inconclusive results are not listed. Some structures have more than one record in an assay (separate samples or runs), and their calls can disagree. Calls of active or inactive are those of the source. How the source made its calls, unless noted: active means hit-call score of the fitted dose curve at least 0.9, where 1 is the maximum; inactive means score below 0.9.

How the values were obtained:
[1] = biological target: Myc proto-oncogene protein (Homo sapiens) (UniProt P01106); assay: ATG_Myc_CIS: Attagene CIS-FACTORIAL HepG2 Assay for human Myelocytomatosis (Myc) Proto-Oncogene Transcription Factor (AID 2282990); conditions: HepG2, Attagene cis-reporter transcription factor activity; actives raise or lower the signal
Summary of the method: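 HepG2, transient MRTU transfection (cis promoters, endogenous TFs); 24 h dosing; TriZol RNA → oligo(dT) RT → PCR → 6-FAM primer extension → HpaI cut → CE. Bidirectional fit vs DMSO.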

[2] = ATG_NF_kB_CIS: Attagene CIS-FACTORIAL HepG2 Assay for human Nuclear Factor Kappa B (NF-kB) (AID 2282991); conditions: HepG2 Attagene cis-factorial NF-kB reporter mRNA; actives raise or lower the signal
Summary of the method: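 HepG2 cells transfected with cis-promoter-driven reporter units, so endogenous transcription factor activity is measured. Reporter mRNA quantified 24 h after dosing by RT-PCR and capillary electrophoresis, with bidirectional fitting against DMSO.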

[3] = ATG_NRF2_ARE_CIS: Attagene CIS-FACTORIAL HepG2 Assay for human Nuclear Factor Erythroid 2 Related Factor 2 (NFR2) response to Antioxidant Response Elements (ARE) (AID 2282992); conditions: HepG2 Attagene ARE/NRF2 reporter, transcription factor activity; actives raise or lower the signal;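 on AC50: reporter mRNA level measured by RT-PCR and capillary electrophoresis fluorescence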
Summary of the method: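 HepG2 cells transiently transfected with multiplexed cis-regulated reporter transcription units measure endogenous transcription factor activity. Reporter mRNA at 24 h is quantified by RT-PCR, fluorescent labelling and capillary electrophoresis, with bidirectional fitting relative to DMSO.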

[4] = ATG_Oct_MLP_CIS: Attagene CIS-FACTORIAL HepG2 Assay for human Octamer-Binding Transcription Factor (Oct) (AID 2282993); conditions: HepG2 Attagene cis-factorial Oct reporter, mRNA; actives raise or lower the signal
Summary of the method: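 Transient MRTU transfection of HepG2 → 24 h compound treatment → RNA isolation, reverse transcription, PCR → 6-FAM primer extension, HpaI digest → capillary electrophoresis. Activity fitted both directions against DMSO.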

[5] = biological target: Cellular tumor antigen p53 (Homo sapiens) (UniProt P04637); assay: ATG_p53_CIS: Attagene CIS-FACTORIAL HepG2 Assay for human p53 Transcription Factor (AID 2282994); conditions: HepG2 p53 cis-element reporter, Attagene mRNA; actives raise or lower the signal
Summary of the method: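 HepG2 cells transiently transfected with multiplexed cis-regulated reporter transcription units read endogenous TF activity. After 24 h compound exposure, reporter mRNA was quantified by RT-PCR, fluorescent labelling, HpaI digestion and capillary electrophoresis; bidirectional fits versus DMSO baseline.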

[6] = biological target: human Peroxisome Proliferator-activated Receptor alpha (PPARa), PPARA (gene 5465) (UniProt Q07869); assay: ATG_PPARa_TRANS: Attagene TRANS-FACTORIAL HepG2 Assay for human Peroxisome Proliferator-activated Receptor alpha (PPARa) (AID 2283001; active means hit-call score of the fitted dose curve at least 0.9, where 1 is the maximum)
Summary of the method: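 Read-out is fluorescence of reporter cDNA fragments resolved by capillary electrophoresis after RT-PCR. Human HepG2 liver cells carried transfected PPARa-Gal4 chimera and GAL4-UAS reporter units, treated 24 h; activity scored as increase over DMSO.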

[7] = biological target: human Peroxisome Proliferator-activated Receptor delta (PPARd), PPARD (gene 5467) (UniProt Q03181); assay: ATG_PPARd_TRANS: Attagene TRANS-FACTORIAL HepG2 Assay for human Peroxisome Proliferator-activated Receptor delta (PPARd) (AID 2283002; active means hit-call score of the fitted dose curve at least 0.9, where 1 is the maximum)
Summary of the method: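 Transient HepG2 transfection (multiple GAL4-UAS RTUs, chimeric receptor-Gal4); 24 h dosing; total RNA → oligo(dT) RT → PCR → 6-FAM primer extension → HpaI cut → CE. Positive direction vs DMSO.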

[8] = biological target: Retinoic acid receptor alpha (Homo sapiens) (UniProt P10276); assay: ATG_RARa_TRANS: Attagene TRANS-FACTORIAL HepG2 Assay for human Retinoic Acid Receptor alpha (RARa) (AID 2283005; active means hit-call score of the fitted dose curve at least 0.9, where 1 is the maximum)
Summary of the method: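 Reporter transcripts, measured by RT-PCR with fluorescent labeling and capillary electrophoresis after 24 h dosing, reflect activity of an exogenous human RARa–GAL4 fusion in transiently transfected HepG2. Fitted for increase relative to DMSO.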

[9] = biological target: Nuclear receptor subfamily 1 group I member 2 (Homo sapiens) (UniProt O75469); assay: ATG_PXR_TRANS: Attagene TRANS-FACTORIAL HepG2 Assay for human Pregnane X Receptor (PXR) (AID 2283008; active means hit-call score of the fitted dose curve at least 0.9, where 1 is the maximum)
Summary of the method: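 HepG2 cells transiently transfected with multiple reporter units, here a PXR-GAL4 chimera driving a GAL4-UAS reporter; 24 h compound exposure. Reporter mRNA measured by RT-PCR, FAM labelling and capillary electrophoresis; gain of signal fitted against DMSO baseline.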

[10] = biological target: human RAR-related Orphan Receptor beta (RORb), RORB (gene 6096) (UniProt Q92753); assay: ATG_RORb_TRANS: Attagene TRANS-FACTORIAL HepG2 Assay for human RAR-related Orphan Receptor beta (RORb) (AID 2283010; active means hit-call score of the fitted dose curve at least 0.9, where 1 is the maximum)
Summary of the method: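 Readout is reporter-gene mRNA induction, detected as fluorescence after RT-PCR and capillary electrophoresis, fitted for gain of signal against DMSO controls. Transiently transfected HepG2 liver cells carrying GAL4-UAS reporter constructs were treated for 24 hours.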

[11] = biological target: human Retinoic Acid Receptor beta (RARb), RARB (gene 5915) (UniProt P10826); assay: ATG_RARb_TRANS: Attagene TRANS-FACTORIAL HepG2 Assay for human Retinoic Acid Receptor beta (AID 2283004; active means hit-call score of the fitted dose curve at least 0.9, where 1 is the maximum)
Summary of the method: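 Induction of reporter mRNA from a chimeric RARb-Gal4 construct was measured by RT-PCR, FAM labelling, HpaI digestion and capillary electrophoresis. Measurements followed 24 h compound treatment of transiently transfected human HepG2 liver cells, with DMSO as baseline.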

[12] = BSK_3C_TissueFactor: BioMAP Diversity Plus: 3C Assay for Tissue Factor Biomarker Activity (AID 2282997); conditions: BioMAP 3C HUVEC, tissue factor biomarker readout; actives raise or lower the signal
Summary of the method: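 Dosing of human umbilical vein endothelial cells preceded a 24 h incubation. Tissue Factor was then read by ELISA, with increases and decreases both scored relative to DMSO controls.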

[13] = BSK_3C_uPAR: BioMAP Diversity Plus: 3C Assay for Urokinase-type plasminogen activator receptor (uPAR) Biomarker Activity (AID 2282998); conditions: BioMAP 3C HUVEC, uPAR biomarker ELISA; actives raise or lower the signal
Summary of the method: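 ELISA readout of uPAR on human vascular endothelium (umbilical vein primary cells), taken 24 h after chemical dosing. Increases and decreases are both fitted relative to DMSO vehicle.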

[14] = BSK_3C_VCAM1: BioMAP Diversity Plus: 3C Assay for Vascular cell adhesion molecule 1 (VCAM1) Biomarker Activity (AID 2282999); conditions: BioMAP 3C HUVEC, VCAM1 ELISA, cytokine-stimulated; actives raise or lower the signal
Summary of the method: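 Endothelial cells from human umbilical vein are treated with test chemical. At 24 h, VCAM-1 is measured by ELISA, and responses in either direction are fitted relative to DMSO.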

[15] = BSK_4H_Eotaxin3: BioMAP Diversity Plus: 4H Assay for Eotaxin 3 Biomarker Activity (AID 2283000); conditions: primary human endothelial cells (HUVEC); actives raise or lower the signal
Summary of the method: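 Human umbilical vein endothelial cells (BSK_4H system) dosed with test chemical; Eotaxin-3 (CCL26) measured by ELISA 24 h after dosing. Bidirectional curve fitting relative to DMSO negative control as baseline.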

[16] = read-out: Intercellular Adhesion Molecule 1 (ICAM1), ICAM1 (gene 3383); assay: BSK_3C_ICAM1: BioMAP Diversity Plus: 3C Assay for Intercellular Adhesion Molecule 1 (ICAM1) Biomarker Activity (AID 2283003); conditions: primary human endothelial cells (HUVEC); actives raise or lower the signal
Summary of the method: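 ICAM-1 levels measured by ELISA after HUVEC cultures in the 3C system had been dosed for 24 h. Gain or loss of signal relative to DMSO was fitted in both directions.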

[17] = BSK_3C_Proliferation: Cell Proliferation Assessment in the BioMAP Diversity Plus: 3C Assay (AID 2283006); conditions: primary human endothelial cells (HUVEC);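 on AC50: potency may reflect either rise or fall in cell number versus DMSO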
Summary of the method: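 Read-out is total protein by SRB absorbance at 560 nm, taken as a proxy for relative cell number. Primary human umbilical vein endothelium cultured below confluence was dosed for 48 h, TCA-fixed and SRB-stained; curves were fitted bidirectionally versus DMSO.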

[18] = biological target: Peroxisome proliferator-activated receptor gamma (Homo sapiens) (UniProt P37231); assay: ATG_PPARg_TRANS: Attagene TRANS-FACTORIAL HepG2 Assay for human Peroxisome Proliferator-activated Receptor-gamma (PPARg) (AID 2283007; active means hit-call score of the fitted dose curve at least 0.9, where 1 is the maximum)
Summary of the method: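 HepG2 cells are transiently transfected with GAL4-UAS reporter units driven by chimeric NR-Gal4 fusions and dosed for 24 h. Reporter mRNA is quantified by RT-PCR, 6-FAM labelling, HpaI digestion and capillary electrophoresis. Induction is scored against DMSO.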

[19] = biological target: human Retinoic Acid Receptor gamma (RARg), RARG (gene 5916) (UniProt P13631); assay: ATG_RARg_TRANS: Attagene TRANS-FACTORIAL HepG2 Assay for human Retinoic Acid Receptor gamma (RARg) (AID 2283009; active means hit-call score of the fitted dose curve at least 0.9, where 1 is the maximum)
Summary of the method: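 Transient transfection of HepG2 with multi-reporter constructs, then 24 h chemical treatment. Total RNA isolated, reverse-transcribed, PCR-amplified, fluorescently labelled and resolved by capillary electrophoresis; activity scored as mRNA induction versus DMSO.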

Measured: AC50

Chain of human Retinoic Acid Receptor gamma (RARg), RARG (gene 5916) (P13631 whole entry, looked up): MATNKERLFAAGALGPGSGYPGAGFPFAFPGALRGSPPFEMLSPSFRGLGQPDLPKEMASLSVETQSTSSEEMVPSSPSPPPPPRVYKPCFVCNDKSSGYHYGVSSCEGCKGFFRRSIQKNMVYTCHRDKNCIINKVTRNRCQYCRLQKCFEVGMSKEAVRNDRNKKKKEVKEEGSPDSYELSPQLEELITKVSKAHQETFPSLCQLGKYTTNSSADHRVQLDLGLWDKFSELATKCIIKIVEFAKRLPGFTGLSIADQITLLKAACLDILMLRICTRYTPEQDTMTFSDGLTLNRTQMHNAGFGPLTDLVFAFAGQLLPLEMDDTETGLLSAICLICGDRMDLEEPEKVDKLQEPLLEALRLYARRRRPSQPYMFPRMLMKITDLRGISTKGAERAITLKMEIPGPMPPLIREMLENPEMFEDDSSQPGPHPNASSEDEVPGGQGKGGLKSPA
Chain of Myc proto-oncogene protein (Homo sapiens) (P01106 whole entry, looked up): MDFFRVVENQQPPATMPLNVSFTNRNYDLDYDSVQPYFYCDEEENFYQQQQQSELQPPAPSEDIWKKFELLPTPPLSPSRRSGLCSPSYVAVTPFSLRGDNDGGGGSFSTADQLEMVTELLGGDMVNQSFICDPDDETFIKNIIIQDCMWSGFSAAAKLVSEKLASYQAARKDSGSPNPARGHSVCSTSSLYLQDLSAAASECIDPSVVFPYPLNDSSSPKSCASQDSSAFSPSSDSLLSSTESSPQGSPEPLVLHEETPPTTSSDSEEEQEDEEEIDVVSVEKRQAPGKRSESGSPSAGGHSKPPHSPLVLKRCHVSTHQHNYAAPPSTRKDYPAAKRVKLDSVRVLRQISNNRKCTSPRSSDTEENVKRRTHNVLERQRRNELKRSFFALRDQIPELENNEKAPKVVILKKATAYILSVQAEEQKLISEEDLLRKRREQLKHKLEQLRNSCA
Chain of Peroxisome proliferator-activated receptor gamma (Homo sapiens) (P37231 whole entry, looked up, the tested form may be a part): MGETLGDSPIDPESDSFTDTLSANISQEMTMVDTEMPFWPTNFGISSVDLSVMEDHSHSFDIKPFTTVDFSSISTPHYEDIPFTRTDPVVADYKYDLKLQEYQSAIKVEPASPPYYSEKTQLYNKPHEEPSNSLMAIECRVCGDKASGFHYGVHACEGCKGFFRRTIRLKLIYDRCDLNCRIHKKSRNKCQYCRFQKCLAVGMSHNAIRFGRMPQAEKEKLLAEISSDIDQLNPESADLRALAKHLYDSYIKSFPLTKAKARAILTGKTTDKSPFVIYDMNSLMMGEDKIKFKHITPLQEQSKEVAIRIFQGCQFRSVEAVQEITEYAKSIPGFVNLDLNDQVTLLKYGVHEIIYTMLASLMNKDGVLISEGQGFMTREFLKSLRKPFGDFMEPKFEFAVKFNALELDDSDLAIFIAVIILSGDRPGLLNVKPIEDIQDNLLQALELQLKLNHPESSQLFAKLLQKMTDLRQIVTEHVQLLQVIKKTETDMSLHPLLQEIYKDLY
Chain of human Peroxisome Proliferator-activated Receptor alpha (PPARa), PPARA (gene 5465) (Q07869 whole entry, looked up, the tested form may be a part): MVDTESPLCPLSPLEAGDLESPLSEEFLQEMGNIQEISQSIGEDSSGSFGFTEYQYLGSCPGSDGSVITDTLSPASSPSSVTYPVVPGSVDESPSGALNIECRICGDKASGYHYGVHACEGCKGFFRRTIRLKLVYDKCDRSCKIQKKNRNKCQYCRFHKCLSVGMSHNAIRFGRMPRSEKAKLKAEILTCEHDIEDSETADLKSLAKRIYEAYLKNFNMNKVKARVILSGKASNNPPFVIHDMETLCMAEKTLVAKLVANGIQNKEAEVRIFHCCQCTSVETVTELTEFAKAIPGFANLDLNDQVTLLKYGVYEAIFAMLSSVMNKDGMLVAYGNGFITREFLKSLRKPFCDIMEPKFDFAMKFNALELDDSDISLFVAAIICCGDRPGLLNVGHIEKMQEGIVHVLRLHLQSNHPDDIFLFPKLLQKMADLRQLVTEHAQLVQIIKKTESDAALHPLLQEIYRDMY
Chain of human Retinoic Acid Receptor beta (RARb), RARB (gene 5915) (P10826 whole entry, looked up, the tested form may be a part): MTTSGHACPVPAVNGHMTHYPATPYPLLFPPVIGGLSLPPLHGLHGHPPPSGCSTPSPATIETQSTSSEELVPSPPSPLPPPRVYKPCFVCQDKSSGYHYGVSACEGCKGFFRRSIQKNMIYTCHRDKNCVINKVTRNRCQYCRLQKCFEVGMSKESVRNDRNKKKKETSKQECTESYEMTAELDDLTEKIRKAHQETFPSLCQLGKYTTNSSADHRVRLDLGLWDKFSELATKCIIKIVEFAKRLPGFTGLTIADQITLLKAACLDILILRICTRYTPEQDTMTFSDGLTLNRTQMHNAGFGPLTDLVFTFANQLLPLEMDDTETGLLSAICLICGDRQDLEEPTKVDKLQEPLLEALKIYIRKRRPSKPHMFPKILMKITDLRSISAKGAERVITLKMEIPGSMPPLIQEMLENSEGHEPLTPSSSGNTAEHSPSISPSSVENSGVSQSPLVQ
Chain of human Peroxisome Proliferator-activated Receptor delta (PPARd), PPARD (gene 5467) (Q03181 whole entry, looked up, the tested form may be a part): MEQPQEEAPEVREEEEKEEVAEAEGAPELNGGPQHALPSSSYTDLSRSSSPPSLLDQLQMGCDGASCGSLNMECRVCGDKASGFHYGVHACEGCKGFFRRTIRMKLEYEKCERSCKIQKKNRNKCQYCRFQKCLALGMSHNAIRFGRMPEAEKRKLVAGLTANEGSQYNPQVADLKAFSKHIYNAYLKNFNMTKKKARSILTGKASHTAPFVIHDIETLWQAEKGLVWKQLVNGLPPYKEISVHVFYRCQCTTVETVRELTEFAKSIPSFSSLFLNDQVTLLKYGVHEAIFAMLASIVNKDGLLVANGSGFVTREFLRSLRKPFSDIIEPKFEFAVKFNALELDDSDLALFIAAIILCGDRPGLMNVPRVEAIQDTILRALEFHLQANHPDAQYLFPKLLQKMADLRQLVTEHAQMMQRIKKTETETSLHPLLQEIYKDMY
Chain of Nuclear receptor subfamily 1 group I member 2 (Homo sapiens) (O75469 whole entry, looked up, the tested form may be a part): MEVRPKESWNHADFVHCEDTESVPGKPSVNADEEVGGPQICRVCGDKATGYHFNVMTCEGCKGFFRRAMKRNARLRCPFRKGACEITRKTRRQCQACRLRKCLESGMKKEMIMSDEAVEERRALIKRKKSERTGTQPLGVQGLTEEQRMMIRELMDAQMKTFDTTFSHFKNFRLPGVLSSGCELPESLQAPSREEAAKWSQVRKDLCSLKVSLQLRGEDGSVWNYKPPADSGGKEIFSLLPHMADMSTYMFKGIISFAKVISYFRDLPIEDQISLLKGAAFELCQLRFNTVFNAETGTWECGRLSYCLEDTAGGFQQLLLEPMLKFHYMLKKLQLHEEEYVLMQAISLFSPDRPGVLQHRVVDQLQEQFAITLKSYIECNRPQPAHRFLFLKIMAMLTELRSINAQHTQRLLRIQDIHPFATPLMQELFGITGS
Chain of Retinoic acid receptor alpha (Homo sapiens) (P10276 whole entry, looked up, the tested form may be a part): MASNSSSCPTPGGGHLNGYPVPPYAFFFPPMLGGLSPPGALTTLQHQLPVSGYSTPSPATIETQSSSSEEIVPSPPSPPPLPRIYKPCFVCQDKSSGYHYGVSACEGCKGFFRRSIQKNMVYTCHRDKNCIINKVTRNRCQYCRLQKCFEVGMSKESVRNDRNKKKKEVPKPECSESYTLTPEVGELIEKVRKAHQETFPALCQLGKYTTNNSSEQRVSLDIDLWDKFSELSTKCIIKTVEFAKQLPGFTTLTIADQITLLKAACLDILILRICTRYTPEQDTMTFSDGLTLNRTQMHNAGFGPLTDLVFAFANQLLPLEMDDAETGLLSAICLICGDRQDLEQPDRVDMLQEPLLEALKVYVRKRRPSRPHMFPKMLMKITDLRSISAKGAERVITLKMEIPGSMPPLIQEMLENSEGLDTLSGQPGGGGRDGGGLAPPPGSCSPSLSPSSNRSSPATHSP
Chain of human RAR-related Orphan Receptor beta (RORb), RORB (gene 6096) (Q92753 whole entry, looked up, the tested form may be a part): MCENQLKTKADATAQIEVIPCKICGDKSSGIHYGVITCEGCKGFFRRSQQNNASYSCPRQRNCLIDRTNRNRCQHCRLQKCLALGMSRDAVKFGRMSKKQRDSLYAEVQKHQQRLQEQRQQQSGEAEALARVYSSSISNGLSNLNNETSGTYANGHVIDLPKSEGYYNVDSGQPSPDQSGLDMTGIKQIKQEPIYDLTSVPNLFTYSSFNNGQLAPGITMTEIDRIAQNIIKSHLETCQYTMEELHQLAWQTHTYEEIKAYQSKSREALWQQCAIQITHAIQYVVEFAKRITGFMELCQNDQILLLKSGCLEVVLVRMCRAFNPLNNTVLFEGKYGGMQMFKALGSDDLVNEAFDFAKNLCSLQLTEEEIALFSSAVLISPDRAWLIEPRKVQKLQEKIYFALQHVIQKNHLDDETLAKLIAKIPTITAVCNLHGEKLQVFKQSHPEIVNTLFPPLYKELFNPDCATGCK
Chain of Cellular tumor antigen p53 (Homo sapiens) (P04637 whole entry, looked up): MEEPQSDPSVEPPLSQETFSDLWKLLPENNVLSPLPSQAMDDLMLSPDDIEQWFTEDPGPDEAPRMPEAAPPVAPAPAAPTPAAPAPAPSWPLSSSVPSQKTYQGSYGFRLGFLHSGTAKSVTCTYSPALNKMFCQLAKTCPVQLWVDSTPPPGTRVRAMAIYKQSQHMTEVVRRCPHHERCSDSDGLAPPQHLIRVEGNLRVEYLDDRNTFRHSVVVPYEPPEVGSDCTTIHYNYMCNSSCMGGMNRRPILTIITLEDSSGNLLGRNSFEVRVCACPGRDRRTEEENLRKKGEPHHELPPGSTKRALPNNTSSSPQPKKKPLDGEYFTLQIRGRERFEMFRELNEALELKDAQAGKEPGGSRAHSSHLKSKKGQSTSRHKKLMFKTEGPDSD

CCOC(=O)CC(C(C)=O)C(C)=O
inactive: [1] | [2] | [3] | [4] | [5] | [6] | [7] | [8] | [9] | [10]

NC(=O)OCC(COC(N)=O)c1ccccc1
inactive: [1] | [2] | [6] | [7] | [9]

CCC(CC)C(=O)O
inactive: [1] | [2] | [3] | [4] | [5] | [6] | [7] | [11]

CCCCC(CC)COCC1CO1 (centres undefined)
active: [15] 3.97 µM
inactive: [1] | [2] | [3] | [12] | [13] | [14] | [15] | [16] | [17] | [18] | [9]

C=C1[C@H]2CC[C@@H]3[C@H]2C(C)(C)CCC[C@]13C
inactive: [1] | [3] | [4] | [7] | [11] | [18] | [9] | [19]

c1ccc(CNCc2ccccc2)cc1
inactive: [3] | [5] | [6] | [7] | [18] | [9]

CCCCCc1ccc(Cl)cc1
active: [3] 120 µM
inactive: [1] | [4] | [5] | [18] | [9]

Nc1nc2ccccc2[nH]1
inactive: [3] | [4] | [5] | [6] | [11] | [18] | [9]

CCC(C)C=O (centres undefined)
inactive: [1] | [2] | [3] | [4] | [5] | [6] | [7] | [9] | [10]

COCc1c(C(C)C)nc(C(C)C)c(/C=C/[C@@H](O)C[C@@H](O)CC(=O)O)c1-c1ccc(F)cc1
active: [12] 5.66 µM | [13] 0.0342 µM | [15] 0.0266 µM | [17] 39 nM | [18] 12.8 µM | [9] 1.76 µM
not listed: [8] | [10] | [11] | [19]
inactive: all other assays above

CC(=O)c1ccc2c(c1)CCCC2
inactive: [1] | [2] | [3] | [4] | [5] | [6] | [7] | [18] | [9]

O=c1cc(-c2ccccc2)oc2ccccc12
inactive: [1] | [6] | [7] | [8] | [19]
active: [2] 82.3 µM | [4] 52.4 µM | [18] 1.1 µM | [9] 6.29 µM

Cc1cccc(N)n1
inactive: [1] | [3] | [4] | [7] | [11] | [9] | [10]

CC(=O)c1ccc[nH]1
inactive: [1] | [2] | [3] | [4] | [5] | [6] | [7] | [8] | [18]

Nc1ccc(N)c(Cl)c1
inactive: [4] | [12] | [13] | [6] | [16] | [8] | [19]
active: [1] 33.4 µM | [3] 4.45 µM | [5] 33.4 µM | [14] 7.54 µM and 7.95 µM | [15] 20 µM and 15.1 µM | [7] 68 µM | [17] 13.1 µM and 16.2 µM | [9] 4.08 µM

COC(=O)c1cc(Cl)ccc1[N+](=O)[O-]
active: [3] 48 µM | [18] 19.7 µM
inactive: [1] | [2] | [5] | [9]

CCCCC(CC)COC(=O)c1ccccc1 (centres undefined)
inactive: [1] | [2] | [3] | [4] | [7] | [11] | [18] | [9]

[Cl][Nd]([Cl])[Cl]
inactive: [1] | [2] | [3] | [4] | [5] | [6] | [7] | [9] | [19]

COc1cc(NC(=O)CC(C)=O)c(OC)cc1Cl
inactive: [3] | [4] | [6] | [18] | [9] | [19]
